The campaign covered roughly 5,500 compounds. About 2,000 (36%) were called active. About 18% were inconclusive and are not listed. No stated cut-off is given here; in the data, active means normalized growth mostly below about 0.91 (no sharp cut-off); inconclusive means no clear call, values can overlap the other calls; inactive means mostly above about 0.92. Some of the results follow.
Assay: chemical genetic growth profiling, strain panel (AID 1159580);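 further: tested at 20 µM; growth read once vehicle control cultures reached saturation at 30 °C; 1 = growth at the plate median or of vehicle wells; lower values mean less growth of the strain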
Settings: growth OD

Measured: normalized growth

CCCCc1nc(Cl)c(CO)n1Cc1ccc(-c2ccccc2-c2nn[nH]n2)cc1
inactive: S. cerevisiae deletion strains, locus YJR075W, strain HOC1, hits give low values 0.999 | S. cerevisiae deletion strains, locus YKL009W, strain mrt4, hits give low values 0.985 | S. cerevisiae deletion strains, locus YKL068W, hits give low values 0.997 | S. cerevisiae deletion strains, locus YKL085W, strain MDH1 (second series), hits give low values 0.992 | S. cerevisiae deletion strains, locus YKL085W, strain MDH1, hits give low values 0.992 | S. cerevisiae deletion strains, locus YKL160W, strain elf1, hits give low values 0.991 | S. cerevisiae deletion strains, locus YKL190W, strain CNB1, hits give low values 1.01 | S. cerevisiae deletion strains, locus YKR001C, strain vps1, hits give low values 0.99 | S. cerevisiae deletion strains, locus YKR026C, strain gcn3, hits give low values 0.988 | S. cerevisiae deletion strains, locus YKR091W, strain srl3, hits give low values 0.991 | S. cerevisiae deletion strains, locus YLL001W, strain dnm1, hits give low values 0.98 | S. cerevisiae deletion strains, locus YLL026W, hits give low values 0.992 | S. cerevisiae deletion strains, locus YLL041C, strain sdh2, hits give low values 0.992 | S. cerevisiae deletion strains, locus YLR027C, strain aat2, hits give low values 0.993 | S. cerevisiae deletion strains, locus YLR039C, strain RIC1, hits give low values 1.02 | S. cerevisiae deletion strains, locus YLR058C, strain SHM2, hits give low values 0.997 | S. cerevisiae deletion strains, locus YLR102C, strain apc9, hits give low values 0.994 | S. cerevisiae deletion strains, locus YLR113W, strain HOG1, hits give low values 1.01 | S. cerevisiae deletion strains, locus YLR221C, strain rsa3, hits give low values 0.987 | S. cerevisiae deletion strains, locus YLR258W, strain gsy2, hits give low values 0.998 | S. cerevisiae deletion strains, locus YLR262C, strain YPT6 (second series), hits give low values 0.995 | S. cerevisiae deletion strains, locus YLR262C, strain YPT6, hits give low values 1.04 | S. cerevisiae deletion strains, locus YLR268W, strain sec22, hits give low values 0.999 | S. cerevisiae deletion strains, locus YLR320W, strain mms22, hits give low values 0.985 | S. cerevisiae deletion strains, locus YLR330W, strain CHS5, hits give low values 1.01 | S. cerevisiae deletion strains, locus YLR342W, strain FKS1 (second series), hits give low values 0.997 | S. cerevisiae deletion strains, locus YLR342W, strain FKS1, hits give low values 1.01 | S. cerevisiae deletion strains, locus YLR357W, strain rsc2, hits give low values 0.993 | S. cerevisiae deletion strains, locus YLR370C, strain arc18, hits give low values 0.987 | S. cerevisiae deletion strains, locus YLR371W, strain rom2, hits give low values 0.997 | S. cerevisiae deletion strains, locus YLR384C, strain iki3, hits give low values 0.974 | S. cerevisiae deletion strains, locus YLR418C, strain cdc73, hits give low values 1 | S. cerevisiae deletion strains, locus YML016C, strain PPZ1, hits give low values 1 | S. cerevisiae deletion strains, locus YML032C, strain rad52, hits give low values 1 | S. cerevisiae deletion strains, locus YML120C, strain ndi1, hits give low values 0.981 | S. cerevisiae deletion strains, locus YML124C, strain tub3, hits give low values 0.997 | S. cerevisiae deletion strains, locus YMR058W, strain fet3, hits give low values 1 | S. cerevisiae deletion strains, locus YMR078C, strain ctf18, hits give low values 0.999 | S. cerevisiae deletion strains, locus YMR125W, strain sto1, hits give low values 0.982 | S. cerevisiae deletion strains, locus YMR129W, hits give low values 0.994 | S. cerevisiae deletion strains, locus YMR205C, strain PFK2, hits give low values 0.998 | S. cerevisiae deletion strains, locus YMR223W, strain ubp8, hits give low values 1 | S. cerevisiae deletion strains, locus YMR231W, strain pep5, hits give low values 0.982 | S. cerevisiae deletion strains, locus YMR263W, strain SAP30, hits give low values 1.02 | S. cerevisiae deletion strains, locus YMR307W, strain GAS1, hits give low values 0.911 | S. cerevisiae deletion strains, locus YNL067W, strain RPL9B, hits give low values 1.02 | S. cerevisiae deletion strains, locus YNL071W, strain lat1, hits give low values 1 | S. cerevisiae deletion strains, locus YNL128W, strain TEP1, hits give low values 1.01 | S. cerevisiae deletion strains, locus YNL153C, strain GIM3, hits give low values 1.01 | S. cerevisiae deletion strains, locus YNL183C, strain NPR1, hits give low values 1.01 | S. cerevisiae deletion strains, locus YNL209W, strain ssb2, hits give low values 0.979 | S. cerevisiae deletion strains, locus YNL233W, strain BNI4, hits give low values 1.02 | S. cerevisiae deletion strains, locus YNL248C, strain rpa49, hits give low values 0.996 | S. cerevisiae deletion strains, locus YNL250W, strain rad50, hits give low values 0.993 | S. cerevisiae deletion strains, locus YNL271C, strain bni1, hits give low values 0.995 | S. cerevisiae deletion strains, locus YNL298W, strain CLA4, hits give low values 0.989 | S. cerevisiae deletion strains, locus YNL307C, strain MCK1, hits give low values 1.02 | S. cerevisiae deletion strains, locus YNL322C, strain KRE1 (second series), hits give low values 0.971 | S. cerevisiae deletion strains, locus YNL322C, strain KRE1, hits give low values 1.01 | S. cerevisiae deletion strains, locus YNR049C, strain mso1, hits give low values 0.985 | S. cerevisiae deletion strains, locus YNR052C, strain pop2, hits give low values 0.99 | S. cerevisiae deletion strains, locus YOL006C, strain TOP1, hits give low values 1.04 | S. cerevisiae deletion strains, locus YOL012C, strain htz1 0.901 | S. cerevisiae deletion strains, locus YOL147C, strain pex11, hits give low values 1 | S. cerevisiae deletion strains, locus YOR001W, strain rrp6, hits give low values 0.978 | S. cerevisiae deletion strains, locus YOR061W, strain CKA2, hits give low values 1.01 | S. cerevisiae deletion strains, locus YOR069W, strain VPS5, hits give low values 1 | S. cerevisiae deletion strains, locus YOR070C, strain gyp1, hits give low values 0.986 | S. cerevisiae deletion strains, locus YOR080W, strain dia2, hits give low values 0.978 | S. cerevisiae deletion strains, locus YOR083W, strain WHI5, hits give low values 0.981 | S. cerevisiae deletion strains, locus YOR106W, strain vam3, hits give low values 1 | S. cerevisiae deletion strains, locus YOR136W, strain idh2, hits give low values 1 | S. cerevisiae deletion strains, locus YOR144C, strain elg1, hits give low values 1 | S. cerevisiae deletion strains, locus YOR184W, strain ser1, hits give low values 1 | S. cerevisiae deletion strains, locus YOR231W, strain MKK1, hits give low values 0.965 | S. cerevisiae deletion strains, locus YOR265W, strain rbl2, hits give low values 0.999 | S. cerevisiae deletion strains, locus YOR270C, strain vph1, hits give low values 0.97 | S. cerevisiae deletion strains, locus YOR290C, strain snf2, hits give low values 1 | S. cerevisiae deletion strains, locus YOR316C, strain cot1, hits give low values 0.999 | S. cerevisiae deletion strains, locus YPL051W, strain arl3, hits give low values 0.99 | S. cerevisiae deletion strains, locus YPL055C, strain LGE1, hits give low values 1.01 | S. cerevisiae deletion strains, locus YPL078C, strain atp4, hits give low values 0.985 | S. cerevisiae deletion strains, locus YPL106C, strain sse1, hits give low values 0.964 | S. cerevisiae deletion strains, locus YPL240C, strain hsp82, hits give low values 1.02 | S. cerevisiae deletion strains, locus YPL241C, strain CIN2, hits give low values 1.01 | S. cerevisiae deletion strains, locus YPL256C, strain CLN2, hits give low values 0.967 | S. cerevisiae deletion strains, locus YPR119W, strain clb2, hits give low values 0.995 | S. cerevisiae deletion strains, locus YPR141C, strain kar3, hits give low values 1 | S. cerevisiae deletion strains, locus YPR163C, strain tif3, hits give low values 1.01 | S. cerevisiae deletion strains, locus YPR167C, strain met16, hits give low values 0.998 | S. cerevisiae deletion strains, strain wtn01, hits give low values 0.989 | S. cerevisiae strains, strain wild type, hits give low values 1.01
